Data on 38 compounds can be found in PubChem BioAssay AID651791 (National Center for Advancing Translational Sciences (NCATS), 2012).

Inconclusive results are not listed. Calls of active or inactive are those of the source. Calls follow the shape of the dose curve; as a rule, active = well fitted inhibition curve with a large enough effect; inconclusive = small, poorly fitted or top-dose-only effect; inactive = no such curve, though single readings can be large or run the other way.
Potency is read from the fitted curve at half-maximal effect.

This test is described as follows: InCell qHTS Assay for Inhibitors of the mTORC1 Signaling Pathway in MEF (Tsc2-/-, p53-/-) Cells: Hit Validation.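 Also: phospho-S6 Ser235/236 signal normalized to propidium iodide cell count per well; nearly all actives have a fitted effect of over 75% in size.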 The conditions noted are these: phospho-rpS6 immunofluorescence, 24 h; activity change, negative = inhibition: at 38.3 µM (top of the series). A general note: qHTS replaces the single test concentration by a dilution series.
In the case of `CCC1=Nc2cc(C(=O)NC3CCCC3)ccc2Sc2ccc(Cl)cc21`, the activity change, negative = inhibition is -100%. Turning to `Cc1ccc(C(=O)CC2(O)C(=O)N(Cc3ccccc3)c3ccccc32)c(C)c1` (stereo not drawn), the activity change, negative = inhibition was -100%. The same measure, in the same setting: with `CCOc1ccccc1NC(=O)Cn1c(=O)n(CCC(=O)NCc2ccc3c(c2)OCO3)c(=O)c2ccccc21` the figure was -100%; with `Cc1cccn2c(Nc3ccccc3)c(-c3cccs3)nc12`, -100%; with `COc1ccc(CN2CCN(c3ncnc4sc5c(c34)CCCC5)CC2)cc1F`, -100%.

`Cc1ccc(C)c(NC(=O)c2nc(S(=O)(=O)Cc3ccc(F)cc3)ncc2Cl)c1`: the Potency was 3.29 µM (active). As to `CS(=O)(=O)N(CC(=O)NCCc1ccccc1)c1cc(C(F)(F)F)ccc1Cl`, the activity change, negative = inhibition is -100%.

Regarding `COc1cc(C)ccc1OCCn1c(-c2ccc(Cl)cc2)nc2ccccc2c1=O`, the activity change, negative = inhibition is -100%. On to `Cc1ccc(S(=O)(=O)c2nc(-c3ccco3)oc2SC(C)c2ccccc2)cc1` (stereo not drawn), for which the activity change, negative = inhibition was -100%. Still for that read-out and setting: with `CCc1ccc(NC(=O)CSc2nccn2C2CCCC2)cc1` the figure was -100%; with `CCOC(=O)C1=C(CN2CCN(c3cc(C)ccc3C)CC2)NC(=O)NC1c1ccc(Cl)cc1` (stereo not drawn), -100%; with `CCn1c(CN2CCC(C)CC2)nc2cc(NC(=O)c3ccccc3[N+](=O)[O-])ccc21`, -100%. On the same count and under the same terms, the figure for `COc1cc(-c2ccno2)ccc1S(=O)(=O)N1CCN(c2cc(C)ccc2C)CC1` is -100%. Turning to `CCN1CCOC(=O)C1CC(=O)Nc1cc(C)ccc1OC` (stereo not drawn), the Potency is 13.1 µM (active).

As to `CCCCN(CC)CCNC(=O)C1CCN(c2nnc(C)c3c(C)n(-c4ccc(C)cc4)nc23)CC1`, the activity change, negative = inhibition is -100%. On to `CC(CNC(=O)c1ccc(Nc2nc3ccccc3n3nnnc23)cc1)c1ccccc1` (stereo not drawn), for which the activity change, negative = inhibition is -100%. Turning to `CCc1ccc(-n2c(=O)c3c4c(sc3n(CC(=O)c3ccc(F)cc3)c2=O)CCC4)cc1`, the Potency was 9.27 µM (active). For `Cc1ccc(N(CC(O)Cn2c3ccccc3c3ccccc32)S(=O)(=O)c2ccc(F)cc2)cc1` (stereo not drawn), the activity change, negative = inhibition is -64.5%. Still for that read-out and setting: with `Cc1ccc(C)c(CN2C(=O)C(=O)c3ccccc32)c1` the figure was -100%; with `Cc1oc2c(cc(NS(=O)(=O)c3ccc(C(C)C)cc3)c3ccccc32)c1C(=O)OCc1ccccc1`, -1.72%. Consider `Cc1ccccc1NC(=O)c1sc2nc3c(cc2c1N)CCCC3`, for which the activity change, negative = inhibition is -100%. As for `COc1ccc(OC)c(NC2=C(c3ccccc3)C(=O)c3ccccc32)c1`, the activity change, negative = inhibition was -9.58%. Same read-out and setting: with `CC1C(=O)Nc2ccc(S(=O)(=O)Nc3ccccc3Br)cc2NC1=O` (stereo not drawn) the figure was -100%. Still for that read-out and setting: the figure for `Cc1cccc(-n2cnc3cc(C(=O)NC4CCCCCC4)ccc32)c1` is -100%; for `COc1ccccc1NC(=O)c1sc(-c2ccc(Cl)cc2)cc1N` it is -100%; for `CCOc1ccc(CCNCc2c(C(=O)O)n(Cc3ccc(C)cc3)c3cc(OC)ccc23)cc1` it is -100%.

With `COc1ccc(OCc2nc3c4c(-c5ccccc5)c(-c5ccccc5)oc4ncn3n2)cc1`, the activity change, negative = inhibition was -100%. Same read-out and setting: with `CCc1ccc(CN(Cc2ccco2)C(=O)c2cc(-c3ccc(C)c(F)c3)on2)cc1` the figure was -100%. The same measure, in the same setting: the figure for `CCCCOc1ccccc1C1CC(=O)Nc2ccc3ccccc3c21` (stereo not drawn) is -100%. Same read-out and setting: the figure for `Cc1cccc(N(C)S(=O)(=O)c2ccc(-c3cc(C)no3)s2)c1` is -9.17%.

With `CCOc1ccc(S(=O)(=O)Nc2ccc(OC)c(Cl)c2)c2cccnc12`, the activity change, negative = inhibition was -100%.

Regarding `Cc1ccc(OCC(O)Cn2c(=N)n(CCN3CCCCC3)c3ccccc32)cc1` (stereo not drawn), the Potency was 16.5 µM (active). Regarding `COc1cc(Cl)c(C)cc1NC(=O)C1CCN(c2nc3ccccc3n3cccc23)CC1`, the activity change, negative = inhibition was -100%. On the same count and under the same terms, with `COCCCNC(=O)c1cc2c(=O)oc3ccc(C)cc3c2s1` the figure was -100%; with `O=S(=O)(c1ccccc1)n1nc(-c2ccc(Cl)cc2)nc1NCc1ccccc1`, -5.06%; with `Cc1ccc(CN(Cc2ccco2)C(=O)c2cccc(C)c2)cc1`, -100%. As for `COc1cc(OC)c(NC(=O)Nc2ccc3c(c2)N(C)C(=O)c2ccccc2S3)cc1Cl`, the Potency was 13.1 µM (active). Take `COc1ccccc1CNC(=O)CCCn1c(=O)c2cccn2c2ccccc21`: the activity change, negative = inhibition is -100%.
